In PubChem BioAssay (Tox21):
Where “and” joins values, the source holds several entries; their conditions need not be identical. Equal values may be shown once. Results filed as inconclusive are left out. Where a call stands in place of a potency, no number is given. Calls of active or inactive are those of the source. Calls come from the whole dose curve; as a rule, active = well fitted cell-killing curve with a large enough effect in the repeat runs; inconclusive = weak or mixed curves, or effect the other way; inactive = no such curve, though single readings can be large or run the other way.

Assay: qHTS assay for identifying genotoxic compounds that show differential cytotoxicity against isogenic chicken DT40 cell lines with known DNA damage response pathways - wild type cell line (AID 743012); note: nearly all actives have a fitted effect of over 60% in size
Conditions: DT40 wild type chicken cells viability, CellTiter-Glo, 40 h; series mostly up to 68.4 µM
Source text: U.S. Tox21 Program National Center for Advancing Translational Sciences [NCATS] NIH Chemical Genomics Center [NCGC] U.S. Environmental Protection Agency [EPA] National Institutes of Environmental Health Sciences [NIEHS] National Toxicology Program [NTP] U.S. Food and Drug Administration [FDA] Tox21 Assay Overview: DNA repair pathways play a critical role in cellular homeostasis by repairing DNA damage induced by endogenous processes and xenobiotics. Isogenic chicken DT40 cell lines deficient in different DNA repair pathways can be used to identify genotoxic compounds and aid in characterizing the nature of the DNA damage induced. Two DNA repair-deficient cell lines with disrupted genes, Rad54/Ku70 or Rev3, were used to screen the Tox21 10K compound library. Possible genotoxicity was based on the presence of a significant increase in cytotoxicity in one or more of the DNA repair-deficient cell lines compared to that observed in the parental DNA repair-proficient cell line. CellTiter Glo viability assay (Promega, Madison, WI) was used to measure cell viability in these cells after compound treatment. This assay includes the data from the wild type cell line.
Tox21 Assay Protocol Summary: 300 DT40 wild type cells in 5 uL/well were dispensed into white, solid-bottom 1536-well plates using a Multidrop Combi (ThermoFisher Scientific, Waltham, MA) dispenser. After the assay plates were incubated at 37 C/5% CO2 for approximately 0.5 hour, 23 nL of compounds dissolved in DMSO, positive controls or DMSO only was transferred into the assay plate by a pintool work station (Kalypsys, San Diego, CA). The assay plates were incubated at 37 C/5% CO2 for 40 hours. After 5 uL per well of CellTiter-Glo reagent was added into each well of the assay plates, the plates were incubated for 30 min at room temperature and the luminescence intensity of the plates was measured using a ViewLux (PerkinElmer, Shelton, CT) plate reader.
Potency is the fitted concentration of half-maximal effect.

Compound	Potency
[Ca+2]	inactive
CC(C)C(=O)OC(=O)C(C)C	inactive
CCC1C(=O)OCC1Cc1cncn1C (stereo not given)	inactive
CN(C)C(=O)Oc1cccc([N+](C)(C)C)c1	inactive
Nc1ccn([C@@H]2O[C@H](CO)[C@@H](O)C2O)c(=O)n1 (stereo not given in full)	298 nM (active) and 193 nM (active)
[O-][n+]1cccc(CO)c1	inactive
Clc1cc(Cl)cc(Cl)c1	inactive
CCCCS(=O)(=O)N[C@@H](Cc1ccc(OCCCCC2CCNCC2)cc1)C(=O)O	inactive
O=C(O)Cc1csc(-c2ccc(Cl)cc2)n1	inactive
CC(C)CCCO	inactive
O=CN(CCO)CCO	inactive
CC(C)(N)C#N	inactive
CCCCN(CCC(=O)OCC)C(C)=O	inactive
C=CCCC(=O)O	inactive
CCCCCCCCCCCCCCCCCCO	inactive
COc1cc(-c2ccc(=O)[nH]n2)ccc1OC(F)F	inactive
CCCCCCCCCCCCSC	inactive
O=C(CO)[C@@H](O)[C@H](O)[C@@H](O)CO	inactive
CO[Si](C)(OC)c1ccccc1	inactive
O=C(O)c1cc(C(=O)O)cc(C(=O)O)c1	inactive

Compound	Potency
COc1ccnc(CS(=O)c2nc3cc(OC(F)F)ccc3[nH]2)c1OC (stereo not given)	inactive
CC(=O)c1ccccc1[N+](=O)[O-]	inactive
CCN[C@@H]1C[C@H](N)[C@@H](OC2OC(CN)=CCC2N)[C@H](O)[C@H]1O[C@H]1OC[C@](C)(O)[C@H](NC)[C@H]1O (stereo not given in full)	inactive
Cc1ccc(C(=O)Nc2ccc(S(=O)(=O)O)c3cc(S(=O)(=O)O)cc(S(=O)(=O)O)c23)cc1NC(=O)c1cccc(NC(=O)Nc2cccc(C(=O)Nc3cc(C(=O)Nc4ccc(S(=O)(=O)O)c5cc(S(=O)(=O)O)cc(S(=O)(=O)O)c45)ccc3C)c2)c1	inactive
C[N+]1(CC2COC(c3ccccc3)(c3ccccc3)O2)CCCCC1 (stereo not given)	26.6 µM (active)
CC(C#N)(CCC(=O)O)N=NC(C)(C#N)CCC(=O)O (stereo not given)	inactive
CC(C)(CCC(=O)O)C(=O)O	inactive
NCCCC[C@H](N[C@@H](CCc1ccccc1)C(=O)O)C(=O)N1CCC[C@H]1C(=O)O	inactive
C=CCOCC(O)CO (stereo not given)	inactive
CC(=O)C1CCCCC1=O (stereo not given)	inactive
CO/N=C(\C(=O)N[C@@H]1C(=O)N2C(C(=O)O)=C(CSc3nc(=O)c(O)nn3C)CS[C@H]12)c1csc(N)n1	inactive
CCCn1cc[n+](C)c1C	inactive
CNCCO	inactive
NCCCC(N)(C(=O)O)C(F)F (stereo not given)	inactive
CCOc1ccccc1OCC	inactive
CC(=O)Oc1cccc(C)c1	inactive
O=C1CCCCCCCCCCCCCCO1	inactive
CCCc1nn(C)c2c(=O)[nH]c(-c3cc(S(=O)(=O)N4CCN(C)CC4)ccc3OCC)nc12	inactive
COc1ccc2cc1Oc1cc3c(cc1OC)CC[N+](C)(C)[C@H]3Cc1ccc(cc1)Oc1c(OC)c(OC)cc3c1[C@@H](C2)[N+](C)(C)CC3	inactive
CN(C)CCCN(C)CCCN(C)C	inactive
